Assay outcomes as filed in PubChem BioAssay.
Compounds with a hit are over-represented: about 1.8% of the library has one in this group of screens.
ARNT TACC3 PPI: disruptors of human ARNT/TACC3 interaction; AlphaScreen His-ARNT PAS-B/GST-TACC3 binding, luminescence; TACC3 fragment carries E629A point mutation; inhibition, % at 9.99 µM; actives 0.66% (n = 390,000); AID 623870;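 active = mean inhibition of replicates at least 50% and at least half of replicates each reaching 50%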;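 note: 0% = complete ARNT plus TACC3 wells and 100% = ARNT alone without TACC3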
CendR NRP1 mod: NRP-1/CendR interaction modulation; inhibition, % at 25 µM; actives 0.85% (n = 360,000); O14786; AID 602438; FAM-RPARPAR peptide binding to NRP-1, fluorescence polarization;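 active = inhibition or corrected inhibition above about 18%, plus a signal ratio from 0.5 to 1.5, limit read from the data, passing the limit was not always enough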
GSIS activator: GLuc luminescence reporter in INS-1E cells, primary screen for activators of glucose-dependent secretion of insulin. INS-1E GLuc reporter insulin secretion, 2-3 h. activation, % at 16.6 µM. AID 743287. actives 0.61% (n = 370,000);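 active = lowest replicate activation of at least 40%, so every replicate reaches that level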;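 note: 0% = median of neutral control wells and 100% = median of IBMX positive control wells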
hiPSC survival: increases survival of single human iPS cells; hiPSC single-cell survival, ATPlite luminescence; 100% = ROCK inhibitor wells, 0% = DMSO; survival enhancement, % at 20 µM; actives 0.044% (n = 360,000); in the data active = survival enhancement above about 18%;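 note: cells exposed to compounds for 16 hours before the ATP read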
ABCB6 inh 2: blocks the human ABCB6 transporter; Q9NP58; K562-ABCB6 porphyrin accumulation, flow cytometry, 1 h; active compounds read low; fluorescence ratio to DMSO, % at 10 µM; actives 0.19% (n = 360,000); AID 602162;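 active = fluorescence ratio to DMSO below 75%, the collection mean minus 3 SD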;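 note: signal is porphyrin accumulated inside mitochondria; 100% equals median channel fluorescence of DMSO control wells; lower ratio means ABCB6 inhibition with less porphyrin fluorescence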
* marks the source's active call; other numbers are inactive results; x = not tested or not shown.

SMILES	ARNT TACC3 PPI	CendR NRP1 mod	GSIS activator	hiPSC survival	ABCB6 inh 2
CN(C)C(=O)C[C@@H]1CC[C@H]2[C@@H](COC[C@@H](O)CN2S(=O)(=O)c2ccccc2)O1	-4.3	x	6.0	x	x
O=C(c1ccc2c(c1)OCO2)N1CC(=O)N2[C@H](C1)[C@H](c1ccc(C#CCC3CCCC3)cc1)[C@@H]2CO	x	x	5.3	x	x
COCCCNC(=S)N1CCN(Cc2ccc3c(c2)OCO3)CC1	-1.7	21.1*	5.5	-0.5	99.0
COc1cccc(C2C=C(c3cccs3)Nc3ncnn32)c1OC (centres undefined)	28.2*	-23.9	x	1.5	101.0
O=C(C[C@@H]1C=C[C@H](NC(=O)C2CCC2)[C@@H](CO)O1)NCc1ccncc1	0.7	x	22.4	x	x
O=C(/C=C/c1ccco1)N/C(=C\c1ccccc1)C(=O)NCCc1nc2ccccc2[nH]1	-1.1	40.5*	-4.6	2.0	100.0
COc1cc2c(cc1OC)C1Cc3ccc(OC)c(OC)c3CN1CC2 (centres undefined)	7.6	1.5	2.2	-0.2	113.0
COc1ccc(NC(=O)COC(=O)CCCC2=NS(=O)(=O)c3ccccc3N2)cc1Cl	9.5	10.0	5.4	-0.3	101.0
COc1ccc(CCC(=O)Nc2ccc(C)c(S(=O)(=O)N(C)C)c2)cc1OC	3.2	-1.6	-1.7	1.3	81.0
CCCCNC(=S)N1CCN(Cc2ccc3c(c2)OCO3)CC1	2.1	-5.8	-6.1	2.8	103.0
CC(C)C#Cc1cnc2c(c1)C(=O)N([C@H](C)CO)C[C@H](C)[C@H](CN(C)C(=O)Nc1cc(F)ccc1F)O2	-4.2	x	-24.9	x	x
CC(=O)N1[C@H](CO)[C@@H](c2ccccc2)C12CN(C(=O)CN1CCOCC1)C2	x	x	3.0	x	x
CC(=O)C(=Cc1ccc(Cl)cc1)C(=O)c1ccccc1	x	22.0*	-32.8	0.6	95.0
Cc1ncc(CO)c(/C=N/Nc2ccc(C(F)(F)F)cn2)c1O	71.7*	4.4	2.7	4.9	90.0
CO[C@@H]1CN(C)C(=O)c2ccc(NS(=O)(=O)c3cn(C)cn3)cc2OC[C@@H](C)NC[C@@H]1C	x	x	-1.1	x	x
C[C@H]1CN([C@@H](C)CO)C(=O)c2cccc(NC(=O)CCCCCC(=O)Nc3ccccc3N)c2O[C@@H]1CN(C)Cc1ccccc1	x	x	6.8	x	x
C[C@H]1CN([C@@H](C)CO)C(=O)c2cc(NC(=O)Cc3ccccc3)ccc2O[C@@H]1CN(C)CC1CCCCC1	-3.2	x	11.6	x	x
O=C(N[C@H]1CC[C@H](CCNC(=O)C2CC2)O[C@H]1CO)c1ccccn1	-13.2	x	7.1	x	x
O=S(=O)(O)c1cc(O)c2ccc(Nc3ccccc3)cc2c1	12.3	-4.0	x	-4.1	104.0
CC(C)(C)N(NC(=O)Nc1ccc(Cl)cc1)C(=O)c1ccccc1	27.9	29.3*	x	-1.8	115.0
Cc1ccc(S(=O)(=O)Nc2cccc(C(=O)N3CCOCC3)c2)cc1	x	22.7*	6.5	-0.7	87.0
COC(=O)Cc1ccc(NC(=S)NCCSc2ccc(C)cc2)cc1	x	29.2*	-28.0	2.5	76.0
Oc1cccc(/C=N/NC(=S)Nc2cccnc2)c1O	65.8*	-28.5	-17.4	-2.5	91.0
CCOc1ccc(S(=O)(=O)Nc2cccc(C(=O)N3CCN(c4ccc(OC)cc4)CC3)c2)cc1	4.5	13.4	x	21.2*	93.0
Cc1ccc(Nc2cc(C)nn2-c2nc(C)cc(=O)[nH]2)cc1	63.4*	-6.8	x	1.2	95.0
SMILES	ARNT TACC3 PPI	CendR NRP1 mod	GSIS activator	hiPSC survival	ABCB6 inh 2
NC(=S)NN=Cc1nccc2ccccc12	77.3*	11.2	22.4	-2.6	94.0
N#Cc1ccccc1/C=N/Nc1nc(-c2ccccc2)c2cc(Br)ccc2n1	5.5	-5.0	x	-5.5	101.0
CCCC#Cc1ccc2c(c1)O[C@H](CN(C)C)[C@H](C)CN([C@H](C)CO)S2(=O)=O	-4.8	x	9.8	x	x
COc1ccc2c(c1OC)CN1CCc3cc4c(cc3[C@@H]1[C@@H]2O)OCO4	4.1	28.7*	x	-0.7	103.0
O=[N+]([O-])c1ccc(Cl)c2cccnc12	-7.6	-12.2	26.3	2.7	106.0
O=C1c2ccccc2C(=O)c2[nH]c(=O)[nH]c21	x	28.0*	-1.9	-0.8	107.0
C/C(Cl)=C\Cn1c(NCCc2ccccc2)nc2c1c(=O)n(C)c(=O)n2C	0.7	-0.9	-70.0	-1.3	92.0
COc1ccc(N2CCN(c3ccc(NC(=O)C4CCCCC4)cc3C#N)CC2)cc1	-3.3	7.2	51.4*	-3.9	93.0
C[C@@H]1CN([C@H](C)CO)C(=O)Cc2cc(NS(C)(=O)=O)ccc2O[C@@H]1CN(C)S(=O)(=O)c1cn(C)cn1	-2.9	x	10.6	x	x
C[C@@H]1CN([C@H](C)CO)C(=O)c2cc(NC(=O)C3CCCCC3)ccc2O[C@H]1CN(C)S(=O)(=O)c1ccc(Cl)cc1	-6.1	x	-3.5	x	x
O=C(O)c1ccc(S(=O)(=O)NCc2ccc3c(c2)OCO3)cc1	-16.3	2.3	43.1*	-0.4	97.0
O=C(Cn1c(NCCCCl)nc2ccccc21)c1ccccc1	-1.2	31.2*	29.9	5.3	84.0
CCNc1nc(NC(C)CC)nc(ON=C(C)C)n1 (centres undefined)	-2.9	-1.4	55.7*	0.5	95.0
CO[C@@H]1CN(C)C(=O)c2ccc(NC(=O)c3cnccn3)cc2OC[C@H](C)N(C(C)=O)C[C@@H]1C	x	x	20.8	x	x
CCC(=O)NC(=S)NNC(=O)c1ccc(OC)cc1	68.0*	5.8	x	-0.8	100.0
Cc1ccc(C(=O)C2CCN(S(=O)(=O)c3c(C)noc3C)CC2)cc1	x	4.2	-17.5	-0.3	98.0
NC(=O)CSc1nnc(-c2ccccn2)n1N	45.0*	-2.1	-4.3	-0.2	100.0
O=C(O)C1CCN(C(=O)c2ccc(Cl)cc2)CC1	-4.7	25.4*	x	-2.9	96.0
C[C@@H]1CN([C@@H](C)CO)C(=O)c2cc(C#CCC3CCCC3)cnc2O[C@@H]1CN(C)C(=O)CN(C)C	-2.2	x	8.5	x	x
Cc1ccc(-n2c(SCc3ccc(C#N)cc3)nnc2-c2ccccn2)cc1	0.1	9.4	x	-1.3	92.0
